Calls of active or inactive are those of the source. Rule for the calls: active = hit-call score of the fitted dose curve at least 0.9, where 1 is the maximum; inactive = score below 0.9.

The values that follow come from PubChem BioAssay (EPA / NIEHS).

The first assay is described as follows: ATG_AP_1_CIS: Attagene CIS-FACTORIAL HepG2 Assay for human Activator Protein 1 (AP-1) (AID 2282931). The conditions noted are these: HepG2 Attagene cis-factorial AP-1 reporter mRNA; actives raise or lower the signal. Summed up:
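HepG2, transient cis-reporter transfection; 24 h; readout RT-PCR/CE fluorescence; DMSO baseline, gain and loss fitted.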
Take `OC[C@@H](O)[C@H]1O[C@@H]2O[C@H](C(Cl)(Cl)Cl)O[C@@H]2[C@H]1O`: the outcome was inactive.
The same measure, in the same setting: for `O=C(Cc1ccccc1)OCCc1ccccc1` the value was “inactive”; for `CCC[N+](CCC)(CCC)CCC`, “inactive”; for `N#Cc1ccccc1Cl`, “inactive”.
For orientation: AC50 means the midpoint of the concentration-response curve, whichever way the signal moves. As to `Cc1cc(C(C)(C)c2ccc(O)c(C)c2)ccc1O`, the AC50 was 83.9 µM (active).
As for `C#CCO`, the call was inactive.
Same read-out and setting: next, `O=NN1CCOCC1`: “inactive”.
For the compound `CCCSP(=S)(OCC)Oc1ccc(Cl)cc1Cl` (stereo not drawn), the AC50 was 31.7 µM (active).
Regarding `COCCl`, the call was inactive.
With `CNC(=O)O/N=C/C(C)(C)S(C)(=O)=O`, the compound was called inactive.
As for `c1cc[c]([Sb]([c]2ccccc2)[c]2ccccc2)cc1`, the AC50 was 68.5 µM (active).
Regarding `CN(N=O)C(N)=O`, the compound was called inactive.
With `CCC[CH2][Sn]([CH2]CCC)([CH2]CCC)[CH2]CCC`, the half-maximal activity concentration (AC50) is 7.55 µM (active).
As to `CC(c1ccccc1)(c1ccc(O)cc1)c1ccc(O)cc1`, the half-maximal activity concentration (AC50) was 7.98 µM (active).
Regarding `C[CH2][Hg][S]c1ccccc1C(=O)O`, the result was inactive.
In the case of `O=C(Nc1ccc(Br)cc1)c1cc(Br)cc(Br)c1O`, the compound was classed as inactive.
Same read-out and setting: for `COC(F)(C(F)(F)C(F)(F)F)C(F)(C(F)(F)F)C(F)(F)F` (stereo not drawn) the value was “inactive”; for `Clc1cccc(Cl)c1`, “inactive”; for `CC1CC(=O)O1` (stereo not drawn), “inactive”.
Same read-out and setting: for `CCCCCCCCCCCCBr` the value was “inactive”; for `Cc1ccc2nc3sc(=O)sc3nc2c1`, “inactive”.
`ClCCCCl`: the compound was called inactive.
Still for that read-out and setting: next, `Brc1c(Br)c(Br)c(Oc2c(Br)c(Br)c(Br)c(Br)c2Br)c(Br)c1Br`: “inactive”; `Clc1cccc(Cl)c1Cl`: “inactive”.
Same read-out and setting: for `CC(C)(c1ccc(O)c(-c2ccccc2)c1)c1ccc(O)c(-c2ccccc2)c1` the value was “inactive”; for `Clc1cnc(Oc2ccc(Oc3ncc(Cl)cc3Cl)cc2)c(Cl)c1`, “inactive”; for `CCOP(=S)(OCC)OP(=S)(OCC)OCC`, “inactive”.
Still for that read-out and setting: next, `CCCCCCCCBr`: “inactive”; `CC1(C)COP(Oc2ccccc2)OC1`: “inactive”.
Take `Cc1ccc(CCl)cc1`: the result was inactive.
In the case of `Cc1c([N+](=O)[O-])c(C)c([N+](=O)[O-])c(C(C)(C)C)c1[N+](=O)[O-]`, the outcome was inactive.
Turning to `CC(C)N(C(=O)CCl)c1ccccc1`, the AC50 was 11.6 µM (active).
For `Brc1ccc(Oc2c(Br)cc(Br)cc2Br)c(Br)c1`, the outcome was inactive.
Take `O=NN1CCCCCCC1`: the result was inactive.
The same measure, in the same setting: for `CC[N+](CC)(CC)CC` the value was “inactive”; for `O=NN1CCCCCC1`, “inactive”.
Same read-out and setting: for `COC(=O)Nc1cccc(OC(=O)Nc2cccc(C)c2)c1` the value was “inactive”.
Same read-out and setting: for `COP(=S)(OC)Oc1cc(Cl)c(I)cc1Cl` the value was “inactive”; for `Cc1cc(Cl)ccc1OCCCC(=O)O`, “inactive”.

A short description of a further assay: ATG_AP_2_CIS: Attagene CIS-FACTORIAL HepG2 Assay for human Activator Protein 2 (AP-2) (AID 2282932). As to conditions: HepG2 AP-2 cis-reporter, Attagene transcription factor profiling; actives raise or lower the signal. Summed up: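 Liver-derived HepG2 line, cis-reporter system measuring endogenous factors; 24 h dosing; reporter mRNA detected by fluorescent RT-PCR and capillary electrophoresis.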
As for `OC[C@@H](O)[C@H]1O[C@@H]2O[C@H](C(Cl)(Cl)Cl)O[C@@H]2[C@H]1O`, the outcome was inactive.
Still for that read-out and setting: for `O=C(Cc1ccccc1)OCCc1ccccc1` the value was “inactive”; for `CCC[N+](CCC)(CCC)CCC`, “inactive”; for `N#Cc1ccccc1Cl`, “inactive”.
Same read-out and setting: for `Cc1cc(C(C)(C)c2ccc(O)c(C)c2)ccc1O` the value was “inactive”.
As to `C#CCO`, the outcome was inactive.
Same read-out and setting: for `O=NN1CCOCC1` the value was “inactive”; for `CCCSP(=S)(OCC)Oc1ccc(Cl)cc1Cl` (stereo not drawn), “inactive”.
Still for that read-out and setting: for `COCCl` the value was “inactive”; for `CNC(=O)O/N=C/C(C)(C)S(C)(=O)=O`, “inactive”; for `c1cc[c]([Sb]([c]2ccccc2)[c]2ccccc2)cc1`, “inactive”.
The same measure, in the same setting: for `CN(N=O)C(N)=O` the value was “inactive”.
`CCC[CH2][Sn]([CH2]CCC)([CH2]CCC)[CH2]CCC`: the half-maximal activity concentration (AC50) is 19.1 µM (active).
For the compound `CC(c1ccccc1)(c1ccc(O)cc1)c1ccc(O)cc1`, the compound was called inactive.
Consider `C[CH2][Hg][S]c1ccccc1C(=O)O`, for which the AC50 was 4.81 µM (active).
For `O=C(Nc1ccc(Br)cc1)c1cc(Br)cc(Br)c1O`, the compound was called inactive.
On the same count and under the same terms, next, `COC(F)(C(F)(F)C(F)(F)F)C(F)(C(F)(F)F)C(F)(F)F` (stereo not drawn): “inactive”; `Clc1cccc(Cl)c1`: “inactive”; `CC1CC(=O)O1` (stereo not drawn): “inactive”.
`CCCCCCCCCCCCBr`: the call was inactive.
With `Cc1ccc2nc3sc(=O)sc3nc2c1`, the AC50 is 9.68 µM (active).
Turning to `ClCCCCl`, the compound was called inactive.
Same read-out and setting: for `Brc1c(Br)c(Br)c(Oc2c(Br)c(Br)c(Br)c(Br)c2Br)c(Br)c1Br` the value was “inactive”.
Still for that read-out and setting: for `Clc1cccc(Cl)c1Cl` the value was “inactive”.
The same measure, in the same setting: next, `CC(C)(c1ccc(O)c(-c2ccccc2)c1)c1ccc(O)c(-c2ccccc2)c1`: “inactive”; `Clc1cnc(Oc2ccc(Oc3ncc(Cl)cc3Cl)cc2)c(Cl)c1`: “inactive”; `CCOP(=S)(OCC)OP(=S)(OCC)OCC`: “inactive”.
Regarding `CCCCCCCCBr`, the outcome was inactive.
With `CC1(C)COP(Oc2ccccc2)OC1`, the compound was classed as inactive.
Same read-out and setting: next, `Cc1ccc(CCl)cc1`: “inactive”; `Cc1c([N+](=O)[O-])c(C)c([N+](=O)[O-])c(C(C)(C)C)c1[N+](=O)[O-]`: “inactive”.
Consider `CC(C)N(C(=O)CCl)c1ccccc1`, for which the AC50 was 50.4 µM (active).
With `Brc1ccc(Oc2c(Br)cc(Br)cc2Br)c(Br)c1`, the call was inactive.
On to `O=NN1CCCCCCC1`, for which the outcome was inactive.
Same read-out and setting: next, `CC[N+](CC)(CC)CC`: “inactive”; `O=NN1CCCCCC1`: “inactive”.
Take `COC(=O)Nc1cccc(OC(=O)Nc2cccc(C)c2)c1`: the compound was called inactive.
Consider `COP(=S)(OC)Oc1cc(Cl)c(I)cc1Cl`, for which the AC50 was 22.5 µM (active).
Turning to `Cc1cc(Cl)ccc1OCCCC(=O)O`, the result was inactive.
